The values below come from publication PMC5540273 (PLoS ONE, 2017).

Some test systems named below: S6K1; SBK1; SGK2; SGK3; SGK; SIK2; SIK; SLK; SNRK; SRC; SRMS; SRPK1; SRPK2; SRPK3; STK16; STK33; STK35.
Common to all, as to settings: concentration: 1 μM, replicates: in singlicate; n = 1
For experiment [1], the system named is T1, RSK4(Kin.Dom.1-N-terminal).
T1 construct: gene RPS6KA6

Experiment [2] has as its system T2, RSK4(Kin.Dom.2-C-terminal).
T2 construct: gene RPS6KA6

The subject of the next experiment is T3, SNARK.
T3 construct: gene NUAK2
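Note: KINOMEscan kinase panel screen.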

With `CN(c1ccc(NC(=O)N2CCN(CCCN3CCOCC3)CC2)cc1)c1ccnc(Nc2ccc(CS(C)(=O)=O)cc2)n1.Cl` [GW830899], the “%Inh” value (in [1]; in [2]; with S6K1; in the experiment on SBK1; with SGK2; with SGK3) was 0% in each case. Moreover, the “%Inh” value is recorded as 0% in the experiment with SGK; 9% with SIK2; 8% in the experiment with SIK; 47% with SLK; 0% in the experiment on SNARK; 0% with SNRK. The “%Inh” value in the experiment with SRC stood at 10%; in the experiment on SRMS, 0%; in the experiment with SRPK1 it was 56%; in the experiment with SRPK2, 9%; in the experiment on SRPK3, 46%; in the experiment on STK16, 74%. In addition, the results for the “%Inh” value in the experiment on STK33 and with STK35 were 0% and 88%, respectively.

Take `O=C(Nc1n[nH]c2nc(-c3ccccc3O)ccc12)C1CC1` [SB-711880]: the “%Inh” value in experiment [1] worked out at 51%; in [2], 28%; with S6K1, 26%; with SBK1 it was 0%; with SGK2 it was 31%; with SGK3, 8%. The “%Inh” value is recorded as 30% in the experiment on SGK; 58% in the experiment with SIK2; 0% in the experiment on SIK; 49% in the experiment on SLK; 0% in the experiment with SNARK; 0% in the experiment on SNRK. For the same compound, the “%Inh” value with SRC was 0%; in the experiment with SRMS it was 0%; in the experiment with SRPK1, 0%; with SRPK2, 0%; in the experiment on SRPK3, 23%; in the experiment with STK16, 15%. Moreover, the “%Inh” value in the experiment with STK33 stood at 0%; in the experiment on STK35 it was 57%.

Regarding `O=C(Nc1c(F)cccc1F)c1cc(C(=O)c2ccccc2F)c[nH]1` [GSK1326180], the “%Inh” value in experiment [1] is reported as 1%; in experiment [2], 0%; in the experiment on S6K1, 0%; in the experiment with SBK1, 52%; with SGK2 it was 18%; with SGK3, 5%. The “%Inh” value was found to be 11% in the experiment on SGK; 0% in the experiment on SIK2; 0% in the experiment with SIK; 0% in the experiment with SLK; 0% with SNARK; 0% with SNRK. Further, the “%Inh” value stood at 0% in the experiment on SRC; 0% with SRMS; 18% with SRPK1; 1% in the experiment with SRPK2; 0% in the experiment with SRPK3; 0% with STK16. In addition, the “%Inh” value in the experiment on STK33 stood at 16%; in the experiment on STK35 it was 0%.

Turning to `Cl.Cl.NC(CNC(=O)c1cc(Br)c(-c2ccnc3[nH]ccc23)s1)c1ccccc1` (stereo not drawn) [GSK1322949], the “%Inh” value is 0% in [1]; 16% in [2]; 39% in the experiment on S6K1; 51% in the experiment with SBK1; 16% with SGK2; 66% with SGK3. For the same compound, the “%Inh” value is recorded as 46% with SGK; 6% in the experiment with SIK2; 4% in the experiment with SIK; 20% with SLK; 74% in the experiment with SNARK; 0% in the experiment with SNRK. For the same compound, the “%Inh” value is listed as 0% in the experiment on SRC; 0% in the experiment with SRMS; 80% with SRPK1; 80% in the experiment with SRPK2; 83% in the experiment on SRPK3; 61% with STK16. Further, the figures for the “%Inh” value in the experiment on STK33 and in the experiment on STK35 were 53% and 20%, respectively.

For `CCn1c(-c2nonc2N)nc2c(-c3ccccc3)ncc(OCCCN)c21.O=C(O)C(F)(F)F.O=C(O)C(F)(F)F` [GSK260205], the “%Inh” value in experiment [1] is 67%; in experiment [2] it was 90.3%; in the experiment on S6K1 it was 44%; in the experiment on SBK1, 9%; with SGK2 it was 0%; with SGK3, 71%. The “%Inh” value in the experiment on SGK was 1%; in the experiment on SIK2 it was 36%; in the experiment on SIK, 11%; in the experiment on SLK, 99.1%; with SNARK, 0%; in the experiment on SNRK it was 57%. Besides, the “%Inh” value in the experiment on SRC is 0%; in the experiment with SRMS, 0%; with SRPK1, 22%; in the experiment with SRPK2, 0%; in the experiment on SRPK3, 0%; in the experiment on STK16, 0%. Besides, the “%Inh” value in the experiment on STK33 and with STK35 was 0% in each case.

For `Cl.Cl.NCC(NC(=O)c1cc(-c2cccnc2)c(-c2ccnc3[nH]ccc23)s1)c1ccccc1` (stereo not drawn) [GSK1323434], the “%Inh” value in [1] was determined as 0%; in experiment [2] it was 31%; with S6K1, 27%; in the experiment on SBK1, 42%; in the experiment on SGK2, 51%; in the experiment on SGK3, 70%. Besides, the “%Inh” value in the experiment on SGK came to 27%; in the experiment with SIK2, 0%; in the experiment with SIK it was 12%; with SLK, 32%; with SNARK it was 65%; in the experiment on SNRK, 0%. Moreover, the “%Inh” value in the experiment on SRC worked out at 33%; in the experiment on SRMS, 0%; in the experiment on SRPK1, 44%; in the experiment with SRPK2, 14%; in the experiment with SRPK3 it was 0%; in the experiment on STK16, 26%. The results for the “%Inh” value in the experiment with STK33 and in the experiment with STK35 were 18% and 0%, respectively.

In the case of `COc1cc(Nc2nccc(N3CCC(NS(=O)(=O)c4ccc(NC(C)=O)cc4)CC3)n2)cc(OC)c1OC` [GSK1379825], the “%Inh” value was 0% in [1]; 3% in experiment [2]; 0% in the experiment on S6K1; 14% with SBK1; 15% in the experiment on SGK2; 0% with SGK3. The “%Inh” value in the experiment on SGK is 9%; in the experiment on SIK2 it was 61%; in the experiment on SIK it was 0%; in the experiment with SLK, 48%; with SNARK, 0%; in the experiment on SNRK it was 0%. Besides, the “%Inh” value is recorded as 35% with SRC; 0% in the experiment with SRMS; 67% with SRPK1; 0% in the experiment on SRPK2; 8% in the experiment with SRPK3; 94.8% in the experiment on STK16. Moreover, the entries for the “%Inh” value with STK33 and with STK35 were 0% and 52%, respectively.

Turning to `Cc1ccc(NC(=O)c2ccc(Cl)c(Cl)c2)cc1-c1ccc(C(=O)Nc2ccncc2)cc1` [GSK1398460], the “%Inh” value in experiment [1] worked out at 0%; in experiment [2] it was 23%; in the experiment with S6K1, 0%; in the experiment with SBK1, 15%; with SGK2, 0%; in the experiment on SGK3, 14%. Also, the “%Inh” value with SGK came to 0%; with SIK2, 9%; in the experiment with SIK, 8%; in the experiment with SLK, 29%; in the experiment on SNARK it was 9%; in the experiment on SNRK it was 0%. Also, the “%Inh” value in the experiment on SRC is 23%; in the experiment on SRMS it was 0%; in the experiment on SRPK1, 34%; in the experiment on SRPK2, 0%; in the experiment with SRPK3 it was 14%; in the experiment on STK16, 14%. Further, the “%Inh” value with STK33 and in the experiment with STK35 was 0% in each case.

`CN(c1ccc(F)c(NC(=O)c2cccc(OC(C)(C)C#N)c2Cl)c1)c1ccc2nc(NC(=O)C3CC3)sc2n1`: the “%Inh” value stood at 4% in experiment [1]; 0% in experiment [2]; 1% in the experiment on S6K1; 18% with SBK1; 0% with SGK2; 2% with SGK3. For the same compound, the “%Inh” value is 0% in the experiment on SGK; 39% with SIK2; 97% with SIK; 14% in the experiment with SLK; 0% in the experiment on SNARK; 12% in the experiment on SNRK. Also, the “%Inh” value with SRC was 99%; with SRMS, 0%; with SRPK1, 52%; in the experiment with SRPK2 it was 0%; with SRPK3, 0%; in the experiment on STK16, 0%. Besides, the “%Inh” value with STK33 and with STK35 was 0% in each case.
